HEK293 tox = HEK 293 cell cytotoxicity; HEK 293 viability, ATP luminescence (CellTiter-Glo), 48-72 h; Potency, µM (series often up to 115 µM), inactives show at the highest dose activity change, negative = cytotoxicity, hits mostly inhibitors; 94,000 compounds, 6.6% hits; further: nearly all actives have a fitted effect of over 60% in size
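Cells seeded first (HEK 293, 250 cells/well), then compound added by pintool. Incubation ran 48 or 72 hr at 37 degree Celsius. CellTiter-Glo was added and luminescence imaged after 10 min at room temperature.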
NPR1 antag = human Npr1 receptor antagonism; P16066; 76,000 compounds, 1.6% hits; Potency, µM (highest dose often 46.3 µM), for the others: at the highest dose activity change, negative = inhibition, most hits filed as inhibitors; HEK293 hNpr1 GloSensor cGMP, ANP-stimulated luminescence; calls by dose curve; further: nearly all actives have a fitted effect of over 60% in size
Target sequence (P16066 whole entry, looked up): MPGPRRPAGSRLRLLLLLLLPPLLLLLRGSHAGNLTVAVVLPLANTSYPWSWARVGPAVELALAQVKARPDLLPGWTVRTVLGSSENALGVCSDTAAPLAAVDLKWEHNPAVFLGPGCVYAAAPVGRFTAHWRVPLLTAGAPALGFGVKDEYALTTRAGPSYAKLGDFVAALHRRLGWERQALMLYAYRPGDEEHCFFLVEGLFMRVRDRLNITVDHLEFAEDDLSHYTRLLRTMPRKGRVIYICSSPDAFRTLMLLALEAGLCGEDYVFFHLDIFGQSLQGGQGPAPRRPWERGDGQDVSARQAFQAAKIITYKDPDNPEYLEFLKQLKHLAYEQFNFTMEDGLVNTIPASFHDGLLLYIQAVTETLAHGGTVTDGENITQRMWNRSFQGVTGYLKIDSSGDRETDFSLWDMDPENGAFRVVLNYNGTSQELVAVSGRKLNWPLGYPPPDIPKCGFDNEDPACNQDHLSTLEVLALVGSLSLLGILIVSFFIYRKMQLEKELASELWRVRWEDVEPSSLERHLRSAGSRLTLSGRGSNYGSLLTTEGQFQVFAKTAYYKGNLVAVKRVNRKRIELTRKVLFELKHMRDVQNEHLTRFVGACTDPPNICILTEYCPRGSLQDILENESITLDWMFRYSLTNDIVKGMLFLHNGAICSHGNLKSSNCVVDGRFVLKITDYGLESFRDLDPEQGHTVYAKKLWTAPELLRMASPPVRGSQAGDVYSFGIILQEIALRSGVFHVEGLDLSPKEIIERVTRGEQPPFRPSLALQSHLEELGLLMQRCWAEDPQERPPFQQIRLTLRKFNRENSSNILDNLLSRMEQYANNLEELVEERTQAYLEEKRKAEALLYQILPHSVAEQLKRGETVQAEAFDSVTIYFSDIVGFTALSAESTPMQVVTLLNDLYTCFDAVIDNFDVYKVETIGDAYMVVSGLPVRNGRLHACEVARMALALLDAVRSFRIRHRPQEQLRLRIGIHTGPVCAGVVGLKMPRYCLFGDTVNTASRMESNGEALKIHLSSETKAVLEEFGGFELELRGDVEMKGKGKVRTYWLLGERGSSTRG
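Compound pre-incubated 30 min at room temperature on GloSensor-loaded HEK293 cells stably carrying hNpr1 and the pGS-40F cGMP biosensor. Stimulation uses hNppA at 0.1 nM final; luminescence is taken at baseline and 20 min post-agonist.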
3T3 cytotox = kills NIH 3T3 cells. NIH 3T3 viability, CellTiter-Glo ATP luminescence, 48-72 h. Potency, µM (doses to about 96.7 µM), for the others: top-dose activity change, negative = cytotoxicity, hits mostly inhibitors. 94,000 compounds, 4.3% hits; further: nearly all actives have a fitted effect of over 55% in size
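NIH 3T3 cells at 400 cells/well received 23 nL of compound by pintool and were incubated 48 or 72 h at 37 °C. Viability was read as ATP-coupled CellTiter-Glo luminescence.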
Luciferase inh = Photinus pyralis luciferase inhibition; P08659; purified P. pyralis luciferase, luminescence, biochemical; Potency, µM (top dose mostly 115 µM), hits mostly inhibitors; 76,000 compounds, 2.5% hits; AID 1347043; further: nearly all actives have a fitted effect of over 65% in size
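Cell-free enzyme assay, 10nM P. pyralis luciferase, luciferin and ATP each at 10uM. Inhibition profiled over a 6-point titration, read as luminescence.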
GPT2 inh = blocks human glutamate pyruvate transaminase 2 | Q8TD30 | Recombinant GPT2, coupled pyruvate oxidase/HRP Amplex Red fluorescence | Potency, µM (series often up to 57.7 µM), for the others: at the highest dose activity change, negative = inhibition, most hits filed as inhibitors | 100,000 compounds, 0.25% hits | AID 1671188; further: nearly all actives have a fitted effect of over 60% in size
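Inhibition is scored from Amplex Red fluorescence generated when pyruvate oxidase and HRP act on pyruvate released by GPT2. Reactions contain 10ng/uL enzyme, 250uM a-KG and 2mM L-alanine and run 30 min at room temperature.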
The depositor's hits bear a star; ! = a repeat was not active; [ ] = dose if it differs, or a comment. Hits are enriched below; roughly 10% of the tested compounds scored in any of these assays. Unless noted, the call rests on the fitted dose curve; in most records, active means well fitted curve in the direction sought with a large enough effect; inconclusive means small, poorly fitted or top-dose-only effect, or another doubt; inactive means no such curve, though single readings can be large; an effect the other way counts as inactive or inconclusive. On the % scale 0 is the no-effect control and ±100 the full control effect; potency means the concentration at half of the fitted maximal effect.

What do the screens show for `O=C(c1cccc(Cl)c1)N1CCC(C(=O)N2CCC(c3nc4ccncc4[nH]3)CC2)CC1`?
HEK293 tox: 3%; 3T3 cytotox: -12%; GPT2 inh: 2%

Results for Cc1ccc(C(=O)N2CCC(c3n[nH]c(=O)n3-c3ccc(C)cc3)CC2)cc1 ?
HEK293 tox: 9%; NPR1 antag: -20%; 3T3 cytotox: inconclusive; Luciferase inh: inactive; GPT2 inh: inactive

What do the screens show for `O=C1NCCCCCCN(C(=O)c2cccnc2)[C@H]2C[C@H](C(=O)N3CCc4ccccc4C3)C[C@@H]12`?
HEK293 tox: -2%; NPR1 antag: 1%; 3T3 cytotox: 28µM*; Luciferase inh: inactive; GPT2 inh: inactive

How did COc1ccc(NC(=O)C2CCN(C(=O)c3nnn4c3COC(c3ccc(C)cc3)C4)CC2)cc1 (centres undefined) do in these assays?
HEK293 tox: 6%; NPR1 antag: -12%; 3T3 cytotox: inactive; Luciferase inh: inconclusive; GPT2 inh: inactive

Results for Cn1c(=O)c2ccnn2c2ccc(C(=O)NCC3CCN(Cc4cccc(F)c4)CC3)cc21 ?
HEK293 tox: 79µM*; NPR1 antag: 2%; 3T3 cytotox: inconclusive; Luciferase inh: inactive; GPT2 inh: inactive

How did COc1ccc(C(=O)NC2CCCN(c3ccnc4ccnn34)C2)cc1 (centres undefined) do in these assays?
HEK293 tox: 32µM*; 3T3 cytotox: inconclusive; GPT2 inh: inactive

What do the screens show for `CCOc1ccccc1NC(=O)NCCn1c(C)cnc1C1CC1`?
HEK293 tox: inactive; 3T3 cytotox: 4%; GPT2 inh: inconclusive

How did O=C([C@@H]1C[C@H](c2ccc(F)cc2)N(Cc2ccccc2Cl)C1)N1CCOCC1 do in these assays?
HEK293 tox: inconclusive; NPR1 antag: -5%[70.6 µM]; 3T3 cytotox: 89µM*; Luciferase inh: inactive; GPT2 inh: -23%[88.5 µM]

Results for CC(C)NC(=O)c1ccc2oc(-c3cccnc3Cl)nc2c1 ?
HEK293 tox: -20%; 3T3 cytotox: -13%; GPT2 inh: -2%

How did O=C(c1ccccc1F)N1CCC2(CC1)C(=NC1CCCC1)NC(=O)N2c1cccnc1 do in these assays?
HEK293 tox: inactive; 3T3 cytotox: 35µM*; GPT2 inh: inactive

Results for NC1CCN(C(=O)C2CCCN(c3nc(-c4ccccc4)nc4c3CCC4)C2)CC1 (centres undefined) ?
HEK293 tox: inconclusive; NPR1 antag: 8%; 3T3 cytotox: 28µM*; Luciferase inh: inactive; GPT2 inh: inactive[11.5 µM]

Results for O=C1c2cc(N3CCOCC3)nc(-c3ccc(F)cc3)c2CN1CC1CC1 ?
HEK293 tox: 100µM*; NPR1 antag: -20%[70.6 µM]; 3T3 cytotox: inconclusive; Luciferase inh: inactive; GPT2 inh: 1%[88.5 µM]

How did O=C(NCCc1ccccc1)c1cn2cc(-c3cccc(C(F)(F)F)c3)sc2n1 do in these assays?
HEK293 tox: inconclusive; 3T3 cytotox: -12%; GPT2 inh: inactive

How did COc1ccc(C)cc1NC(=O)N1CCCC1c1nncn1C1CCCC1 (centres undefined) do in these assays?
HEK293 tox: 6%; NPR1 antag: -2%; 3T3 cytotox: 32µM*; Luciferase inh: inactive; GPT2 inh: -26%

What do the screens show for `CC(C)C(=O)N1CCC2(CC1)OC(=O)N(Cc1ccccc1)C2(C)c1ccccc1` (centres undefined)?
HEK293 tox: inconclusive; NPR1 antag: -7%[70.6 µM]; 3T3 cytotox: 10µM*; Luciferase inh: inactive; GPT2 inh: -33%[88.5 µM]

How did CCc1nc2c(c(-c3ccc(O)cc3)n1)CCN(Cc1cccc(C(F)(F)F)c1)CC2 do in these assays?
HEK293 tox: 45µM*; NPR1 antag: inconclusive; 3T3 cytotox: 40µM*; Luciferase inh: inactive; GPT2 inh: inactive

What do the screens show for `O=C(c1ccc(Cl)cc1)N1CC2(CCN(Cc3c[nH]c4ccccc34)CC2)Cc2ccccc21`?
HEK293 tox: 20µM*; 3T3 cytotox: 11µM*; GPT2 inh: -11%

How did CCNc1ncc(CN2CCCC(CCc3cccc(C(F)(F)F)c3)C2)cn1 (centres undefined) do in these assays?
HEK293 tox: inconclusive; NPR1 antag: -1%; 3T3 cytotox: inconclusive; Luciferase inh: inactive; GPT2 inh: -4%

Results for CSc1cccc(NC(=O)C2CCN(c3cnc4nccnc4c3)CC2)c1 ?
HEK293 tox: 8.9µM*; NPR1 antag: -2%; 3T3 cytotox: 6.3µM*; Luciferase inh: inactive; GPT2 inh: -2%

What do the screens show for `Cc1ccc2nc(C3CCCN(Cc4ccccc4)C3)[nH]c(=O)c2c1` (centres undefined)?
HEK293 tox: 63µM*!; NPR1 antag: 3%[70.6 µM]; 3T3 cytotox: inconclusive; Luciferase inh: inactive; GPT2 inh: -2%

How did Cc1cc(C2CC(C(=O)NCCc3ccccc3)CN(C(=O)NC(C)C)C2)ccc1F (centres undefined) do in these assays?
HEK293 tox: 40µM*; NPR1 antag: 3%; 3T3 cytotox: inconclusive; Luciferase inh: inactive; GPT2 inh: 1%

What do the screens show for `COc1cccc(-c2ncc3c(n2)OCCN(c2ccccc2)C3=O)c1OC`?
HEK293 tox: inconclusive; NPR1 antag: -9%[70.6 µM]; 3T3 cytotox: 79µM*; Luciferase inh: inconclusive; GPT2 inh: -9%[88.5 µM]

Results for O=C(CN1C(=O)C(Oc2ccc(F)cc2)C12CCCCC2)NCC1CC1 (centres undefined) ?
HEK293 tox: inconclusive; 3T3 cytotox: -21%; GPT2 inh: inactive

How did Cc1ccc(-c2cc(N3CCCN(C(=O)c4ccco4)CC3)n[nH]2)cc1C do in these assays?
HEK293 tox: inconclusive; NPR1 antag: -10%; 3T3 cytotox: 32µM*; Luciferase inh: inactive; GPT2 inh: inactive

What do the screens show for `CC(C)NC(=O)c1ccccc1OCC1CCCN(Cc2ccc3[nH]ccc3c2)C1` (centres undefined)?
HEK293 tox: inconclusive; 3T3 cytotox: -45%; GPT2 inh: inactive

Results for CCn1nccc1C(=O)N1CCC(N2C(=O)[C@H]3CN(Cc4ccccc4)C[C@H]3C2=O)CC1 ?
HEK293 tox: -27%; 3T3 cytotox: -26%; GPT2 inh: -30%

How did CC1=C[C@@H](CC#N)[C@H](C(C)C)C[C@H]1CC(=O)NCc1ccc(F)cc1 do in these assays?
HEK293 tox: 89µM*; NPR1 antag: 1%[70.6 µM]; 3T3 cytotox: inconclusive; Luciferase inh: inactive; GPT2 inh: -6%[88.5 µM]

Results for O=C(NCc1ccc(F)cc1)c1ccc2nc(-c3ccnc(Cl)c3)oc2c1 ?
HEK293 tox: -22%[172 µM]; 3T3 cytotox: -13%[138 µM]; GPT2 inh: inactive
